Measurements as given in ChEMBL document CHEMBL3433997, “St. Jude Leishmania screening dataset” (2016).
Where “and” joins values, the source holds several entries; their conditions need not be identical. Equal values may be shown once.

Legend:
Format in all cases: functional
[1] = target: Solute carrier family 2, facilitated glucose transporter member 1 (Homo sapiens) (UniProt P11166); test: ST_JUDE_LEISH: Cytotoxicity at 2uM final concentration against transgenic Leishmania Mexicana promastigotes LmGLUT1 that are glucose transport deficient and complemented with the human glucose transporter GLUT1. Activity is measured by DNA content using SYBR green in vitro
[2] = target: Hexose transporter 1 (Plasmodium falciparum) (UniProt O97467); test: ST_JUDE_LEISH: Cytotoxicity at 2uM final concentration against transgenic Leishmania Mexicana promastigotes LmPfHT that are glucose transport deficient and complemented with the Plasmodium falciparum hexose transporter. Activity is measured by DNA content using SYBR green in vitro
[3] = target: Glucose transporter (Leishmania mexicana) (UniProt O61059); test: ST_JUDE_LEISH: Cytotoxicity at 2uM final concentration against transgenic Leishmania Mexicana promastigotes LmGT2 that are glucose transport deficient and complemented with the L. Mexicana glucose transporter 2. Activity is measured by DNA content using SYBR green in vitro

Solute carrier family 2, facilitated glucose transporter member 1 (Homo sapiens), sequence (P11166 whole entry): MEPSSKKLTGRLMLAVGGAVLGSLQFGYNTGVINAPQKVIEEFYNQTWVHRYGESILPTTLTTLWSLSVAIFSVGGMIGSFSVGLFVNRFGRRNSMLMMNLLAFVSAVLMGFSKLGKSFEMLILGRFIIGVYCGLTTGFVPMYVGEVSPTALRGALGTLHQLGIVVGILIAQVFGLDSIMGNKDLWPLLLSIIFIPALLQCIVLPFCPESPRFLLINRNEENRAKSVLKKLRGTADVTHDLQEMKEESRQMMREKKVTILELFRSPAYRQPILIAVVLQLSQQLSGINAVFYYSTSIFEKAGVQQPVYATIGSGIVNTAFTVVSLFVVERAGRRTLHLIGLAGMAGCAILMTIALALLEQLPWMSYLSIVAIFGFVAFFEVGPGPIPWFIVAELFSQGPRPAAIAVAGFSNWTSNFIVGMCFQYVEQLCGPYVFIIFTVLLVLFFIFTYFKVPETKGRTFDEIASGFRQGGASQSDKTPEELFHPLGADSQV

Row | Compound | inhibition [1] | inhibition [2] | inhibition [3]
1 | COc1ccc(-c2cccc(NC(=O)c3cccc(C#N)c3)c2)cc1CN(C)CCO | 3.7% | 5.06% | 5.5%
2 | Cc1[nH]c(C)c(-c2ccc(Oc3ccc(OC(F)(F)F)cc3)cc2)c(=O)c1Br | -1.24% and 1.98% | -1.18% and 1.4% | -2.31% and 2.01%
3 | Cc1c[nH]c2cc(/C=C/C(=O)NC3CCC(CCN4CCc5ccc(C#N)cc5CC4)CC3)ccc12 (stereo not drawn) | 2.72% | 1.75% | 2.01%
4 | N#CCCN1CCN(Cc2cccc(-c3ccc(-c4nc5cc(C(F)(F)F)ccc5[nH]4)cc3)c2)CC1 | 3.02% | 2.73% | 2.78%
5 | C=CCn1cc(C2CCN(CCCCNC(=O)c3sc(-c4ccc(C(F)(F)F)cc4)nc3CO)CC2)c2cc(OC)ccc21 | 1.93% | 3.91% | 4.35%
6 | O=C(Nc1cccc(CN2CCCN(Cc3ccc(O)cc3)CC2)c1)c1cccc(Cl)c1 | 12.2% | 13.4% | 11.7%
7 | CCC1(CC)CN(c2ccccc2)c2ccc(O)cc2S(=O)(=O)C1CC(C)C (stereo not drawn) | 0.72% | 0.32% | 0.3%
8 | COc1ccc(-c2cccc(NC(=O)c3ccc(C#N)cc3)c2)cc1CN1CCN(C)CC1 | 16.1% | 14.8% | 11.3%
9 | OC(CN1CCN(C2CCCCC2)CC1)Cn1c2ccccc2c2cc(Br)ccc21 (stereo not drawn) | 1.23% | 0.82% | 0.47%
10 | CC(=O)c1cccc(NC(=O)c2ccc(Cl)c(S(=O)(=O)N3CCc4ccccc43)c2)c1 | 12.1% | 11.9% | 12%
11 | c1ccc2c(Nc3ccc(Cc4ccc(Nc5c6ccccc6nc6ccccc56)cc4)cc3)c3ccccc3nc2c1 | 6.04% | 6.65% | 2.95%
12 | O=C(/C=C/c1ccc(Cl)c(Cl)c1)NCCCCCN1CCC(NC(=O)Nc2ccc(F)c(Cl)c2)CC1 | 3.93% | 4.82% | 6.8%
13 | Cc1cnc(NCCc2ccc(F)cc2)nc1NCCC(=O)Nc1ccccc1 | 4.88% | 4.76% | 2.38%
14 | CC(C)(C)[C@@H](Nc1ccc(C#N)c2ccccc12)C(=O)NC1(Cc2ccc(O)c(Br)c2)CCCC1 | 2.05% | 3.09% | -0.09%
15 | CCN(Cc1ccccc1)C1CCN(Cc2cc(Br)ccc2O)CC1 | 2.39% | 2.05% | 2.71%
16 | Cc1ccccc1CN1CCCN(Cc2ccc(C(=O)Nc3ccc(C(C)(C)C)cc3)cc2)CC1 | 6.33% | 3.39% | 3.55%
17 | CCN(CC)CCNc1ccc(Nc2ccnc3cc4ccccc4cc23)cc1 | 0.35% | -0.38% | 3.92%
18 | Cc1cc(Nc2cccc(C#N)c2)nc(Nc2ccccc2C)n1 | 77.7% | 91.1% | 52.3%

Row | Compound | inhibition [1] | inhibition [2] | inhibition [3]
19 | Cc1nc2ccc3ccc(CNc4ccc(C(=O)N[C@@H](CCC(=O)O)C(=O)N[C@@H](Cc5cccs5)C(=O)O)c(F)c4)cc3c2c(=O)[nH]1 | 6.55% | 7.51% | 6.36%
20 | Cc1cccc2nc(-c3ccc(-c4cccc(CNC(C)C)c4)s3)[nH]c12 | 2.58% | 1.37% | 3.77%
21 | CC1(C)NC(N)=NC(=N)N1OCc1cc(Cl)cc2c1OCOC2 | 2.73% | -0.07% | 0.71%
22 | Cc1cc(OCCCN2CCC(NS(=O)(=O)c3cccc(Br)c3)CC2)c2ccccc2n1 | 10.9% | 9.48% | 9.99%
23 | COc1ccc(CNCc2cccc(-c3cccc(-c4nc5cc(F)ccc5[nH]4)c3)c2)cc1 | 2.28% | 0.55% | -0.04%
24 | CN(c1ccc2c(c1)nc(NC(=O)C1(c3cc(F)ccc3F)CC1)n2C)c1ccnc(Nc2cccc(CS(C)(=O)=O)c2)n1 | -0.91% | 0.33% | -1.29%
25 | CC(C)NCc1ccc(-c2ccc(NC(=O)c3ccc(Cl)cc3)cc2)cc1 | 19.7% | 16.2% | 16.1%
26 | Cc1cccc2nc(-c3ccc(-c4ccc(CN5CCN(c6ccc(C#N)cn6)CC5)cc4)s3)[nH]c12 | 5.16% | 6.3% | -0.38%
27 | CCC(=O)N[C@@H]1CN[C@@H](C#Cc2cc3c(Nc4ccc(OCc5cccc(F)c5)c(Cl)c4)ncnc3s2)C1 | 2.02% | 0.3% | 1.72%
28 | Cc1cccc(Nc2nccc(Nc3cccc(C(=O)NCCN4CCOCC4)c3)n2)c1 | 2.19% | 1.2% | 1.44%
29 | O=C(Nc1cccc(-c2cccc(-c3nc4cc(C(F)(F)F)ccc4[nH]3)c2)c1)c1csnn1 | 12.8% | 9.97% | 9.43%
30 | COc1ccc(OCCn2cc(C(=O)c3ccco3)c3ccccc32)cc1 | 3.1% | 1.5% | 2.42%
31 | N=c1c(C(=O)NCc2ccccc2)cc2c(=O)n3ccccc3nc2n1CCc1ccccc1 | 3.5% | 4.07% | 2.34%
32 | Cc1cc(N[C@@H](Cc2ccccc2)C(=O)NCCc2ccccc2)nc(NCCc2cccs2)n1 | 3.32% | 0.76% | 1.55%
33 | Cc1noc(C)c1-c1ccc2c(Nc3ccccc3C(C)(C)C)c(C(=O)NCc3cccc4ccccc34)cnc2c1 | 2.41% | 2.01% | 0.05%
34 | O=C(Nc1ccc2c(c1)CCNCC2)Nc1ccc2ccccc2c1 | 11.1% | 8.46% | 9.36%
35 | Cn1nc(-c2ccc(S(=O)(=O)N3CCC(CCN4CCC(c5c[nH]c6ccccc56)CC4)CC3)s2)cc1C(F)(F)F | 1.21% | 6.6% | 2.13%
36 | CC(C)C[C@H](NC(=O)c1cc(-c2ccc(F)cc2)no1)C(=O)O.CC(C)C[C@H](NC(=O)c1conc1-c1ccc(F)cc1)C(=O)O | 1.19% | 2.32% | 2.96%
